Source: PubChem BioAssay (NCI)
Where “and” joins values, the source holds several entries; their conditions need not be identical. Equal entries are not always repeated. Compounds without any hit were thinned out: in the full panel of roughly 83,000, 20% have a hit.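 Interpretation: 100, growth as untreated; towards 0, rising growth inhibition; 0, no net growth; 0 to -100, cell death. Compounds scoring below 10 were considered active.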 Unmarked numbers belong to inactive results. Calls of active or inactive are those of the source.

These compounds were tested on MDA-MB-468 breast (assay: NCI-60 one-dose screen, 48 h (100 = growth as untreated, 0 = no growth, -100 = all killed)). Details: 10 µM unless noted.

Row | SMILES | growth
1 | CN1C/C=C\CCOc2cccc(c2)-c2ccnc(n2)Nc2cccc(c2)C1 | -58.2% (active)
2 | COc1cccc(-c2cnco2)c1OCc1c(C)c(COc2c(OC)cccc2-c2cnco2)c(C)c(COc2c(OC)cccc2-c2cnco2)c1C | 59%
3 | N#CN1CC[C@H](C(=O)Nc2ncc(-c3ccncc3)s2)C1 | -35.7% (active)
4 | COC(=O)CNC(=O)c1cccc(-c2cc(=O)c3c(OC)c(OC)c(OC)cc3o2)c1 | 89.8%
5 | Cc1ccc(C(=O)Nc2cccc(C(F)(F)F)c2)cc1Nc1nc(-c2cnccn2)nc2c1cnn2C | 104%
6 | N#CC1=C(N)Oc2c(sc3c(Br)cccc23)C1c1ccc(Br)cc1 (configuration not stated) | 12.1%
7 | CCS/C(Nc1ccccc1)=C(\C#N)C(=O)Nc1ccc(OC)cc1 | -2.63% (active)
8 | CC1=NN2C(=NC3=C(CCC/C3=C\c3ccc(Cl)cc3)C2c2ccc(Cl)cc2)S1 (configuration not stated) | 95.6%
9 | COc1ccc(/C=C/c2c(C(=O)/C=C/c3ccc(Cl)cc3)c(C)nc3ccccc23)cc1 | 34.7%
10 | CN(C)N=Nc1nn(C(=O)Nc2ccc(Cc3ccccc3)cc2)c2ccccc12 | 69.2%
11 | CCc1c(C)c2ccc(OCC(=O)N=Nc3c(O)[nH]c4ccccc34)c(C)c2oc1=O | 18.9%
12 | COc1cc(C2C=C(c3ccc(Cl)cc3)N=C3SC(C)=CN32)cc(OC)c1OC (configuration not stated) | 80.2%
13 | N#CSc1c[nH]c2cccc(/C=C/C(=O)/C=C(/C=C/c3cccc4[nH]cc(SC#N)c34)OB(F)F)c12 | -32% (active)
14 | CC(C)(C)c1ccc(CC(=O)Nc2sc3c(c2C(N)=O)CCC(=O)C3)cc1 | -13.9% (active)
15 | NC1=NC2(CCCC2)N(c2ccc(S(=O)(=O)Nc3nccs3)cc2)C(N)=N1 | 90.7%
16 | Cc1ccc(N(C(=O)CCc2c[nH]c3ccccc23)[C@H](C(=O)Nc2ccc(Cl)cc2)c2cccc([N+](=O)[O-])c2)cc1 | 91.3%
17 | COc1cc(CCn2nnc3c(NCCCCO)ncnc32)cc(OC)c1 | 93.5%
18 | CN1CCCCC1CCN1c2ccccc2Sc2ccc(Cl)cc21 (configuration not stated) | 30.2%
19 | O=S(=O)(NCCCNc1nccc(-c2c(-c3ccc(F)c(O)c3)nc3occn23)n1)c1ccccc1 | 94.8%

Row | SMILES | growth
20 | CCc1ccc(CCCC(=O)O)cc1 | 107%
21 | CCCOCC(O)CNCCN (configuration not stated) | 106%
22 | O=C1OC(c2ccccc2)=N/C1=C\c1ccccc1 | 92.4%
23 | COc1cccc(NC(=O)Nc2ccc(Oc3ncnc4[nH]c(C)c(C)c34)cc2)c1 | 125%
24 | COc1c(O[C@@H]2OC(CO)[C@H](O)[C@H](O)C2O)cc2oc3cc(O)c(CC=C(C)C)c(O)c3c(=O)c2c1CC=C(C)C (some centres not stated) | 99.8%
25 | CCCCCOC(=O)c1ccccc1O | 107%
26 | O=c1c2cc(Br)cc(Br)c2nc(-c2ccc(Cl)cc2)n1/N=C/c1cccc(F)c1 | 62.6%
27 | C=C(C[n+]1ccccc1)[C@@H]1CC[C@]2(C(=O)OC)CC[C@]3(C)[C@H](CC[C@@H]4[C@@]5(C)CC[C@H](O)C(C)(C)[C@@H]5CC[C@]43C)[C@@H]12 | 86.3%
28 | CC(Br)C(O)c1cc2c(cc1Br)OCO2 (configuration not stated) | 108%
29 | COc1ccccc1C(C)=O | 108% and 111%
30 | OCCNc1nc(NCCO)nc(Nc2ccc(C3=NN(c4cc(Cl)cc(Cl)c4)C(c4ccc(C(F)(F)F)cc4)C3)cc2)n1 (configuration not stated) | 39.7%
31 | CCN(CC)CCCC(C)Nc1cc(-c2cccc(OC(F)(F)F)c2)nc2ccc(N3CCCC3)cc12 (configuration not stated) | -56.3% (active)
32 | COc1cccc(NC(=O)c2sc3nc(C)c(C(C)=O)cc3c2N)c1 | -14.8% (active)
33 | COc1ccccc1-c1ccc2nc(NC(=O)Nc3cc(C(F)(F)F)cc(C(F)(F)F)c3)sc2c1 | -8.23% (active)
34 | [2H]c1nc(Nc2ncc(F)c(-c3cc(F)c4nc(C)n(C(C)C)c4c3)n2)c([2H])c([2H])c1CN1CCN(CC)CC1 | 90.1%
35 | Brc1ccsc1Br | 103%
36 | COC(=O)c1cc(O)c2cc3c(cc2c1-c1cc(OC)c(OC)c(OC)c1)OCO3 | -8.52% (active)
37 | COc1ccccc1Nc1nc2c(s1)C1=CC[C@H]3[C@@H]4CC[C@H]([C@H](C)CCCC(C)C)[C@@]4(C)CC[C@@H]3[C@@]1(C)CC2 | 113%
